The panel holds about 79,000 compounds, 15% with a hit somewhere; the sample as a whole holds those more often. A number with no mark means an inactive call. Active and inactive are the calls of the source. Cut-off read from the data, not from the text of the source: active = growth inhibition above about 70%; inactive = the rest.
Key:
[1] = NCI Yeast Anticancer Drug Screen. Data for the sgs1 mgt1 strain (AID 161);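 note: 0% = growth of cultures given vehicle only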; details: S. cerevisiae sgs1 mgt1 strain, at 50.0 µM, stronger effect = higher value
Method in brief: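 Growth of a repair-deficient yeast mutant was monitored after compound treatment and expressed as inhibition relative to vehicle-treated cultures.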

[2] = NCI Yeast Anticancer Drug Screen. Data for the CLN2oe strain (AID 163);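 note: 0% = growth of vehicle-only control cultures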; details: S. cerevisiae CLN2oe strain, stronger effect = higher value
Method in brief: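 Yeast cells carrying a defined cell-cycle control alteration were exposed to test compounds. Growth inhibition was scored against vehicle-treated control cultures.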

[3] = NCI Yeast Anticancer Drug Screen. Data for the cln2 rad14 strain (AID 165);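 note: 0% = growth equal to vehicle treated cultures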; details: S. cerevisiae cln2 rad14 strain, stronger effect = higher value
Method in brief: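 Yeast carrying cln2 and rad14 alterations (cell cycle control and DNA damage repair) were exposed to compounds. Growth inhibition was measured against vehicle-treated controls.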

[4] = NCI Yeast Anticancer Drug Screen. Data for the bub3 strain (AID 167); details: S. cerevisiae bub3 mutant strain, stronger effect = higher value
Method in brief: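 Steps: expose the mutant yeast strain to compound; grow alongside vehicle-treated cultures; measure growth; express inhibition against the vehicle cultures.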

[5] = NCI Yeast Anticancer Drug Screen. Data for the wt2 strain (AID 169);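 note: 0% = growth of vehicle-treated yeast cultures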; details: S. cerevisiae wt2 strain growth inhibition, stronger effect = higher value
Method in brief: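 Yeast cells were exposed to test compounds, and growth inhibition was measured relative to vehicle-treated controls.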

[6] = NCI Yeast Anticancer Drug Screen. Data for the mlh1 strain (AID 171);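 note: 0% = growth of vehicle-treated control cultures of the same strain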; details: S. cerevisiae mlh1 strain growth inhibition, stronger effect = higher value
Method in brief: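 Yeast carrying a defined genetic alteration in DNA damage repair or cell cycle control were exposed to test compounds. Growth inhibition was measured relative to vehicle-treated controls.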

[7] = NCI Yeast Anticancer Drug Screen. Data for the sgs1 strain (AID 173);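 note: 0% = growth of vehicle-only control cultures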; details: S. cerevisiae sgs1 mutant, stronger effect = higher value
Method in brief: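 Yeast mutant strains carrying defined defects in DNA damage repair or cell cycle control were exposed to test compounds. Growth inhibition was scored against vehicle-treated controls.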

[8] = NCI Yeast Anticancer Drug Screen. Data for the mlh1 rad18 strain (AID 175); details: S. cerevisiae mlh1 rad18 strain growth inhibition, stronger effect = higher value
Method in brief: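 Growth inhibition of the yeast strain was measured after compound exposure and expressed relative to vehicle-treated controls. The strain carries defined defects in DNA damage repair.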

[9] = NCI Yeast Anticancer Drug Screen. Data for the rad18 strain (AID 177); details: S. cerevisiae rad18 mutant growth inhibition, stronger effect = higher value
Method in brief: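 Yeast carrying a defined DNA damage repair alteration were exposed to compounds. Growth inhibition was expressed relative to vehicle-treated controls.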

[10] = at 5.0 µM (retest, dose inferred, filed as 0.5)
[11] = at 50.0 µM (retest, dose inferred, filed as 5.0)

Q: With `COC1=C(N=[N+]=[N-])C(=O)c2ncccc2C1=O` as the molecule, how does the growth inhibition [1] read?
A: 82.3% (active)

Q: And the growth inhibition ([2]; at 1.2 µM)?
A: -5%

Q: What about the growth inhibition ([2]; at 3.7 µM) of the same molecule?
A: 13%

Q: And the growth inhibition ([2]; at 11.0 µM)?
A: 26%

Q: What about the growth inhibition ([2]; at 33.0 µM) of the same molecule?
A: 69%

Q: And the growth inhibition ([2]; at 100.0 µM)?
A: 95% (active)

Q: And the growth inhibition [3, 10]?
A: 24%

Q: What about the growth inhibition [3, 11] of the same molecule?
A: 93% (active)

Q: What about the growth inhibition ([3]; at 50.0 µM) of the same molecule?
A: 80.5% (active)

Q: And the growth inhibition ([4]; at 1.2 µM)?
A: 7%

Q: And the growth inhibition ([4]; at 3.7 µM)?
A: 18%

Q: What about the growth inhibition [4, 10] of the same molecule?
A: -4%

Q: And the growth inhibition ([4]; at 11.0 µM)?
A: 18%

Q: And the growth inhibition ([4]; at 33.0 µM)?
A: 72% (active)

Q: What about the growth inhibition [4, 11] of the same molecule?
A: 88% (active)

Q: And the growth inhibition ([4]; at 50.0 µM)?
A: 78% (active)

Q: And the growth inhibition ([4]; at 100.0 µM)?
A: 94% (active)

Q: What about the growth inhibition ([5]; at 1.2 µM) of the same molecule?
A: -55%

Q: And the growth inhibition ([5]; at 3.7 µM)?
A: -12%

Q: And the growth inhibition ([5]; at 11.0 µM)?
A: 49%

Q: And the growth inhibition ([5]; at 33.0 µM)?
A: 92% (active)

Q: And the growth inhibition ([5]; at 100.0 µM)?
A: 95% (active)

Q: What about the growth inhibition ([6]; at 1.2 µM) of the same molecule?
A: 10%

Q: What about the growth inhibition ([6]; at 3.7 µM) of the same molecule?
A: 6%

Q: And the growth inhibition ([6]; at 11.0 µM)?
A: 21%

Q: And the growth inhibition ([6]; at 33.0 µM)?
A: 80% (active)

Q: What about the growth inhibition ([6]; at 100.0 µM) of the same molecule?
A: 94% (active)

Q: And the growth inhibition ([7]; at 1.2 µM)?
A: 8%

Q: What about the growth inhibition ([7]; at 3.7 µM) of the same molecule?
A: 30%

Q: And the growth inhibition ([7]; at 11.0 µM)?
A: 56%

Q: And the growth inhibition ([7]; at 33.0 µM)?
A: 84% (active)

Q: What about the growth inhibition ([7]; at 100.0 µM) of the same molecule?
A: 94% (active)

Q: What about the growth inhibition [8, 10] of the same molecule?
A: 69%

Q: What about the growth inhibition [8, 11] of the same molecule?
A: 95% (active)

Q: What about the growth inhibition ([9]; at 1.2 µM) of the same molecule?
A: 60%

Q: What about the growth inhibition ([9]; at 3.7 µM) of the same molecule?
A: 89% (active)

Q: And the growth inhibition ([9]; at 11.0 µM)?
A: 94% (active)

Q: What about the growth inhibition ([9]; at 33.0 µM) of the same molecule?
A: 96% (active)

Q: And the growth inhibition ([9]; at 100.0 µM)?
A: 96% (active)

From PubChem BioAssay (NCI)
